Among the data in the antibiotic and cytotoxicity screens of Wong et al. (2023) are growth inhibition call values, retold here.

The campaign covered roughly 39,000 compounds. About 500 (1.3%) were called active. This excerpt belongs to a sample that is enriched for actives.

The test system of the assay is S. aureus RN4220. The experiment in a line: growth inhibition call (relative growth <= 0.2). To be noted: 50 µM.
With `CN(C)c1ncnc2c1ncn2[C@H]1O[C@@H](CO)[C@@H](N)[C@@H]1O`, the growth inhibition call was “inactive”.

Take `O=C1O[C@H](CO)[C@@H](O)[C@H](O)[C@H]1O`: the growth inhibition call was “inactive”. Take `Cc1ccc(S(=O)(=O)N(C)C[C@@H]2OCCCC[C@@H](C)Oc3ccc(NS(C)(=O)=O)cc3C(=O)N([C@H](C)CO)C[C@@H]2C)cc1`: the growth inhibition call was “inactive”.

With `C[C@@H](O)c1cccc(C(F)(F)F)c1`, the growth inhibition call was “inactive”. On to `O=C(C[C@H]1CC[C@@H]2[C@H](COC[C@H](O)CN2C(=O)Nc2cc(Cl)cc(Cl)c2)O1)N1CCOCC1`, for which the growth inhibition call is “inactive”. Take `COc1ccc(CN(C)C[C@@H]2Oc3ccc(NC(=O)Nc4ccc(C(F)(F)F)cc4)cc3CC(=O)N([C@H](C)CO)C[C@@H]2C)cc1`: the growth inhibition call was “inactive”. With `COCC(=O)N1C[C@]2(C1)CN([C@@H](CO)c1[nH]c3cc(ccc3c12)OC)S(=O)(=O)C`, the growth inhibition call was “inactive”. In the case of `C[C@@H]1CN([C@@H](C)CO)C(=O)c2cc(C#Cc3ccccc3F)cnc2O[C@H]1CN(C)S(=O)(=O)c1ccccc1F`, the growth inhibition call was “inactive”.

As to `COc1ccc(C[C@@H](N)C(=O)N[C@@H]2[C@@H](O)[C@@H](n3cnc4c(N(C)C)ncnc43)O[C@@H]2CO)cc1`, the growth inhibition call is “active”. Take `O=C(C[C@H]1CC[C@@H]2[C@H](COC[C@H](O)CN2C(=O)Nc2ccc(C(F)(F)F)cc2)O1)NCCc1ccncc1`: the growth inhibition call was “active”. `O=C(Nc1ccc(S(=O)(=O)OCC(F)(F)C(F)(F)C(F)(F)C(F)F)cc1)NC1(C(F)(F)F)Oc2ccccc2O1`: the growth inhibition call was “active”. As for `CN(C)CC(=O)N[C@H]1C=C[C@H](CC(=O)O)O[C@H]1CO`, the growth inhibition call is “inactive”. With `C[C@@H]1CN([C@H](C)CO)C(=O)c2cccc(NC(=O)Nc3ccc(C(F)(F)F)cc3)c2O[C@@H]1CN(C)Cc1ccc(Oc2ccccc2)cc1`, the growth inhibition call was “inactive”.

Turning to `COc1ccc(NC(=O)N(C)C[C@@H]2Oc3c(NS(C)(=O)=O)cccc3C(=O)N([C@H](C)CO)C[C@H]2C)cc1`, the growth inhibition call was “inactive”. The entry for `C[C@H](CO)N1C[C@H](C)[C@@H](CN(C)Cc2ccc(Cl)c(Cl)c2)Oc2ccc(NC(=O)C3CCCCC3)cc2CC1=O` is “inactive”; for `C[C@@H]1CCCCO[C@H](CN(C)C(=O)Cc2ccccc2)[C@@H](C)CN([C@@H](C)CO)C(=O)c2cc(NC(=O)C3CCCCC3)ccc2O1` it is “inactive”. Turning to `CC(C)Oc1cccc(CC(=O)N2CCC[C@](CC[N+]34CCC(c5ccccc5)(CC3)CC4)(c3ccc(Cl)c(Cl)c3)C2)c1`, the growth inhibition call is “active”. The entry for `O=C(N[C@H]1C=C[C@H](CC(=O)N2CCOCC2)O[C@@H]1CO)c1ccc2c(c1)OCO2` is “inactive”. In the case of `CC1(C)S[C@@H]2[C@H](NC(=O)[C@H](NC(=O)N3CCNC3=O)c3ccccc3)C(=O)N2[C@H]1C(=O)O`, the growth inhibition call is “inactive”.

In the case of `C[C@H](CO)N1C[C@H](C)[C@@H](CN(C)S(=O)(=O)c2cn(C)cn2)Oc2ccc(NC(=O)Nc3ccc4c(c3)OCO4)cc2CC1=O`, the growth inhibition call was “inactive”. Regarding `O=C(N[C@H](c1ccc(Cl)cc1)c1ccccn1)C1CCN(CCOc2ccc(Cl)cc2Cl)CC1`, the growth inhibition call was “active”. For the compound `O=C(NN=Cc1ccc([N+](=O)[O-])o1)c1ccc(O)cc1`, the growth inhibition call was “inactive”. For the compound `CSCC[C@H](NC(=O)[C@H](Cc1c[nH]c2ccccc12)NC(=O)CNC(=O)[C@@H](NC(=O)[C@H](Cc1ccc(OS(=O)(=O)O)cc1)NC(=O)[C@H](CC(=O)O)NC(=O)[C@H](CCC(N)=O)NC(=O)[C@@H]1CCC(=O)N1)[C@@H](C)O)C(=O)N[C@@H](CC(=O)O)C(=O)N[C@@H](Cc1ccccc1)C(N)=O`, the growth inhibition call was “inactive”. The entry for `CC1=C(C(=O)O)N2C(=O)C(NC(=O)C(N)c3ccc(O)cc3)C2SC1` (stereo unspecified) is “inactive”.

Regarding `CN(C)C1CCN(C(=O)c2cnc(-c3noc4cc(-c5cccc(C(F)(F)F)c5)ccc34)s2)CC1`, the growth inhibition call was “inactive”.

For the compound `CC(C)NC(=O)N(C)C[C@@H]1Oc2ccc(NC(=O)C3CCCCC3)cc2CC(=O)N([C@H](C)CO)C[C@H]1C`, the growth inhibition call is “inactive”. For the compound `CCNC(=O)C[C@H]1C=C[C@H](NC(=O)C2CC2)[C@H](CO)O1`, the growth inhibition call is “inactive”. For `C[C@H]1CN([C@@H](C)CO)C(=O)CCCn2cc(nn2)CO[C@@H]1CN(C)C(=O)Nc1ccc(C(F)(F)F)cc1`, the growth inhibition call was “inactive”. As for `Cc1cc(C2CCCCC2)n(O)c(=O)c1.NCCO`, the growth inhibition call is “active”. As for `C[C@H](CO)N1C[C@H](C)[C@@H](CN(C)C(=O)Nc2ccc3c(c2)OCCO3)OCc2cn(nn2)CCCC1=O`, the growth inhibition call was “inactive”. In the case of `CC1(C)S[C@@H]2[C@H](NC(=O)[C@H](N)c3ccccc3)C(=O)N2[C@H]1C(=O)OCOC(=O)[C@@H]1N2C(=O)C[C@H]2S(=O)(=O)C1(C)C`, the growth inhibition call was “active”. Regarding `C[C@@H]1CN([C@@H](C)CO)C(=O)c2cccc(NC(=O)C3CC3)c2O[C@H]1CN(C)Cc1ccc(C(=O)O)cc1`, the growth inhibition call was “inactive”.

Consider `CCOc1nc2cccc(C(=O)OC(C)OC(=O)OC3CCCCC3)c2n1Cc1ccc(-c2ccccc2-c2nnn[nH]2)cc1` (stereo unspecified), for which the growth inhibition call was “inactive”. On to `C[C@@H]1CCCCO[C@@H](CN(C)C(=O)Nc2ccccc2)[C@@H](C)CN([C@H](C)CO)C(=O)c2cc(NC(=O)CCC(F)(F)F)ccc2O1`, for which the growth inhibition call was “inactive”. To `CCn1cc(C(=O)O)c(=O)c2cc(F)c(N3CCNCC3)cc21` belongs “active”; to `CCCCc1nc(-c2ccc(OCCCN(CC)CC)cc2)cn1-c1ccc(Oc2ccc(Cl)cc2)cc1`, “active”; to `C[C@H](CO)N1C[C@H](C)[C@@H](CN(C)Cc2ccc3c(c2)OCO3)Oc2c(NC(=O)c3ccncc3)cccc2C1=O`, “inactive”. As to `CO/N=C(\C(=O)N[C@@H]1C(=O)N2C(C(=O)O)=C(CSc3nnnn3C)CS[C@H]12)c1csc(N)n1`, the growth inhibition call was “inactive”. To `O=C(C[C@H]1CC[C@@H]2[C@H](COC[C@H](O)CN2C(=O)Nc2ccc(Cl)cc2)O1)NCCc1ccncc1` belongs “inactive”; to `NCc1nnnn1-c1ccccc1`, “inactive”. For `C[C@@H]1CN([C@H](C)CO)C(=O)Cc2cc(NS(=O)(=O)c3cn(C)cn3)ccc2O[C@H]1CN(C)CC1CCCCC1`, the growth inhibition call is “inactive”.

For `C[C@@H]1CN([C@@H](C)CO)C(=O)c2cc(NC(=O)c3ccncc3)ccc2O[C@H]1CN(C)Cc1ccc(C(=O)O)cc1`, the growth inhibition call is “inactive”.

Consider `CO[C@H]1O[C@H](CO)[C@@H](OC(=O)Nc2ccc(Br)cc2)[C@@H]2OC(=O)[C@H](Cc3cccc(Br)c3)C/C=C/C[C@@H](Cc3cccc(Br)c3)C(=O)O[C@@H]12`, for which the growth inhibition call is “inactive”. The entry for `O=C(O)CN(CCc1ccccc1)CC(=O)O` is “inactive”; for `Cc1ccc(NC(=O)c2ccc(CN3CC[C@H](N(C)C)C3)c(C(F)(F)F)c2)cc1Nc1nccc(-c2cncnc2)n1` it is “inactive”; for `CO[C@H]1CN(C)C(=O)c2cc(NC(=O)Nc3ccccc3)ccc2OC[C@H](C)N(C(=O)CN(C)C)C[C@@H]1C` it is “inactive”.

Take `O=C(C[C@H]1CC[C@@H]2[C@H](COC[C@@H](O)CN2C(=O)Nc2ccc(C(F)(F)F)cc2)O1)NCCc1ccncc1`: the growth inhibition call was “active”. Regarding `Cn1c(=O)c2c(nc(NCCO)n2C)n(C)c1=O`, the growth inhibition call was “inactive”. Regarding `CC(C)NC(=O)Nc1cccc2c1O[C@@H](CN(C)S(=O)(=O)c1ccc(F)cc1)[C@H](C)CN([C@@H](C)CO)C2=O`, the growth inhibition call was “inactive”. As to `O=S1(=O)C[C@@H]2NC(=S)N[C@@H]2C1`, the growth inhibition call is “inactive”. As to `O=C(C[C@@H]1CC[C@H](NC(=O)CN2CCOCC2)[C@@H](CO)O1)NCCc1ccccc1`, the growth inhibition call was “inactive”. Turning to `COC(=O)OCOc1c2n(ccc1=O)N([C@@H]1c3ccccc3SCc3c1ccc(F)c3F)[C@@H]1COCCN1C2=O`, the growth inhibition call was “inactive”. To `C[C@H]1CCCCO[C@@H](CN(C)C(=O)Nc2ccc3c(c2)OCO3)[C@@H](C)CN([C@@H](C)CO)C(=O)c2cc(NS(=O)(=O)c3ccccc3)ccc2O1` belongs “inactive”; to `CCCC[P+](CCCC)(CCCC)Cc1ccc(NC(=O)[C@@H](Cc2ccc3ccccc3c2)N=C(NC2CCCCC2)NC2CCCCC2)cc1`, “active”. To `O=C(O)CN1C(=O)c2cccc3cccc(c23)C1=O` belongs “inactive”; to `CO/N=C(\C(=O)N[C@@H]1C(=O)N2C(C(=O)O)=C(C[N+]3(C)CCCC3)CS[C@H]12)c1csc(N)n1`, “active”.
